The whole screen tested about 5,500 compounds, of which about 2,000 (36%) were called active. Roughly 18% stayed inconclusive and do not appear here. No stated cut-off is given here; in the data, active means normalized growth mostly below about 0.91 (no sharp cut-off); inconclusive means no clear call, values can overlap the other calls; inactive means mostly above about 0.92. Some of the results follow.
Assay: chemical genetic growth profiling, strain panel (AID 1159580);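 further: tested at 20 µM; growth read once vehicle control cultures reached saturation at 30 °C; 1 = growth at the plate median or of vehicle wells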
Conditions: S. cerevisiae deletion strains, growth OD

Measured: normalized growth

COC(=O)C1C(O)CCC2CN3CCc4c([nH]c5ccccc45)C3CC21 (centres undefined)
inactive: locus YAL040C, strain CLN3, stronger effect = lower value 0.997 | locus YCL061C, strain MRC1 (second series), stronger effect = lower value 1.01 | locus YDR363W, strain ESC2, stronger effect = lower value 1 | locus YER002W, strain NOP16, stronger effect = lower value 1.01 | locus YGR078C, strain PAC10, stronger effect = lower value 1.01 | locus YGR229C, strain SMI1, stronger effect = lower value 1.04 | locus YMR307W, strain GAS1, stronger effect = lower value 1.01 | locus YNL153C, strain GIM3, stronger effect = lower value 0.981 | locus YNL175C, strain NOP13, stronger effect = lower value 1.02 | locus YNL197C, strain WHI3, stronger effect = lower value 0.995 | locus YNL224C, strain SQS1, stronger effect = lower value 1 | locus YNL322C, strain KRE1, stronger effect = lower value 1.03 | locus YOR083W, strain WHI5 (second series), stronger effect = lower value 1 | locus YPL241C, strain CIN2, stronger effect = lower value 1.01
